Results filed as inconclusive are left out. Activity calls are given as the source filed them. Unless noted, calls come from the whole dose curve; as a rule, active = well fitted curve in the direction sought with a large enough effect; inconclusive = small, poorly fitted or top-dose-only effect, or another doubt; inactive = no such curve, though single readings can be large; an effect the other way counts as inactive or inconclusive.
Columns and labels:
[1] = biological target: Lysosomal acid glucosylceramidase (Homo sapiens) (UniProt P04062); test: Glucocerebrosidase-p2 (AID 348; in the data active = potency below about 10 µM; note: potency is the fitted concentration of half-maximal effect); details: purified GBA, blue fluorogenic substrate, 40 min
Lysosomal acid glucosylceramidase (Homo sapiens), sequence (P04062 whole entry, looked up): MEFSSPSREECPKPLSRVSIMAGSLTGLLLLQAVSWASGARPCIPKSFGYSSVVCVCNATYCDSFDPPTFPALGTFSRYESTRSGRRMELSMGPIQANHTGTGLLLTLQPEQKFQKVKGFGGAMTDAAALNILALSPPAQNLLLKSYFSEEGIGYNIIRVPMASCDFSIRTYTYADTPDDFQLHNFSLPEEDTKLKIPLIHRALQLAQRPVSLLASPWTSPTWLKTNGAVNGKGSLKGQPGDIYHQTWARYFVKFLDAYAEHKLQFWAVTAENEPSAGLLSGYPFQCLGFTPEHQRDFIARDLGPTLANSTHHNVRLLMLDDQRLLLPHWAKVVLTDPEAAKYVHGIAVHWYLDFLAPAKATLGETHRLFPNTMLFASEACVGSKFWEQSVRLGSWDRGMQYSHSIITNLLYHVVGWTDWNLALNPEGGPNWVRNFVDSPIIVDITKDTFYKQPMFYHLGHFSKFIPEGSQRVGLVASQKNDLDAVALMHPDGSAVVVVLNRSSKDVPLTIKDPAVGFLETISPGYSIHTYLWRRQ
Method in brief: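 Compounds titrated from 0.6 nM upwards against 0.2 nM enzyme in pH 5.9 citric acid/KH2PO4, taurocholate, tween-20; blue fluorogenic substrate 80 uM, 40 min room temperature, stopped and read Ex 365/Em 440 for AC50.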

[2] = AP1 Signaling Pathway (AID 357; active = well fitted curve in either direction with a large enough effect, not every such curve was filed as active;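 note: ME-180 reporter cells stimulated with EGF at its EC50 level; % is set by controls: 0 for no effect and ±100 for the full control effect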); details: ME-180 AP-1-bla reporter, EGF-induced, beta-lactamase ratio, 5 h; at 7.69 µM (top of the series) unless noted
Method in brief: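 AP-1-bla ME-180 cells, Opti-MEM + 0.5% dialyzed FBS, plated overnight 37 °C. Cpd titration + EC50 EGF, 5 h 37 °C. CCF4 2.5 h RT; ex 405, em 460/530 ratio → %activity, AC50.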

[3] = NFAT Signaling Pathway (AID 444; active = well fitted curve in either direction with a large enough effect, not every such curve was filed as active;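 note: carbachol stimulus at about its EC50 of 1 µM final; % is set by controls: 0 for no effect and ±100 for the full control effect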); details: Jurkat NFAT-bla M1, carbachol, beta-lactamase ratio, 5 h; at 7.69 µM (top of the series) unless noted
Method in brief: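 Jurkat cells with NFAT-driven β-lactamase reporter and co-expressed M1 receptor, stimulated with carbachol (final 1 uM, ~EC50), compound titration, 5 h at 37 °C. CCF4 loaded 1 h at RT; 460/530 nm ratio gave %activity and AC50.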

[4] = Stat Signaling Pathway (AID 446; active = well fitted curve in either direction with a large enough effect, not every such curve was filed as active;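 note: ME-180 cervical cancer cells given 40 pM IL-6 alongside compound; SIE-controlled beta-lactamase reporter measured as 460/530 nm FRET emission ratio; % is set by controls: 0 for no effect and ±100 for the full control effect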); details: ME-180 SIE beta-lactamase reporter, IL-6 stimulated, 5 h; at 7.69 µM (top of the series) unless noted
Method in brief: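 Screening format detects activators and inhibitors alike: ME-180 SIE-bla cells stimulated at 40 pM IL-6 for 5 hrs with compound, then dual-emission beta-lactamase read at 405 nm excitation.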

[5] = biological target: Glucocorticoid receptor (Homo sapiens) (UniProt P04150); test: GR-GFP Redistribution (AID 450;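 active = compounds whose dose series gives a full or clear partial fitted curve of increased nuclear translocation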; note: potency is the fitted concentration of half-maximal effect); details: U2OS GR-GFP nuclear translocation, laser cytometry, 2 h
Glucocorticoid receptor (Homo sapiens), sequence (P04150 whole entry, looked up, the tested form may be a part): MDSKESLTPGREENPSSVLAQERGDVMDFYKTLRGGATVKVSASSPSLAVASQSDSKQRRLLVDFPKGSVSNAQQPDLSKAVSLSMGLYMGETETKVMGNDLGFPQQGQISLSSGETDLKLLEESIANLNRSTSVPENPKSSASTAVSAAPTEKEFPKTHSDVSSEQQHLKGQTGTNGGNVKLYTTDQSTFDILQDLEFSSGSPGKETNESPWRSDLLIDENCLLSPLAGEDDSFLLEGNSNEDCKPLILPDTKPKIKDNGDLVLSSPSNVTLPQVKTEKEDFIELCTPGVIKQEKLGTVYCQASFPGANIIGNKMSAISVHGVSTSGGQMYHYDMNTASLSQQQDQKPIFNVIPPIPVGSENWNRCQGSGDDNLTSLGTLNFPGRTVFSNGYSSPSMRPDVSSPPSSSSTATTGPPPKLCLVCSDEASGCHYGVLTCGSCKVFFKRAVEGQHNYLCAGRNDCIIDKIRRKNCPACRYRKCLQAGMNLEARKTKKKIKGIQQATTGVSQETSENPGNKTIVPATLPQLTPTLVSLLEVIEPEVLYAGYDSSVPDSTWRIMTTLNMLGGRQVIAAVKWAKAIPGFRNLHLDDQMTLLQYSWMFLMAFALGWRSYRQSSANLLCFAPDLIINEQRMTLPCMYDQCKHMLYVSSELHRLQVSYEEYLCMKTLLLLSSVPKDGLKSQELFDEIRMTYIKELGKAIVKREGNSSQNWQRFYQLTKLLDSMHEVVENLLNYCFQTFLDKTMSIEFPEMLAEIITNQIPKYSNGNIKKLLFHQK

[6] = biological target: Glucocorticoid receptor (Homo sapiens) (UniProt P04150); test: GR-EFC Redistribution (AID 451; calls by dose curve; note: potency is the fitted concentration of half-maximal effect); details: CHO-K1 GR-EFC translocation, beta-gal luminescence, 2 h
Method in brief: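 CHO-K1 cells expressing nuclear EA and GR-ED fragments of b-gal; compounds titrated up to 46 uM final, 2 h at 37 C. GR nuclear translocation read as complemented b-gal luminescence after 1 h RT detection.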

[7] = biological target: Mitogen-activated protein kinase 10 (Mus musculus) (UniProt Q61831); test: JNK3 AlphaScreen Assay (AID 530; active = well fitted curve in either direction with a large enough effect, not every such curve was filed as active;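 note: kinase came from lysate of stimulated human HepG2 cells; signal reports phosphorylation of biotinylated GST-cJun 1-79 at Ser73 with 10 µM ATP; % is set by controls: 0 for no effect and ±100 for the full control effect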); details: JNK3 lysate, c-Jun phosphorylation; series mostly up to 57.1 µM
Method in brief: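 Pre-activated (IL-1β/TNFα) JNK3 in HepG2 lysates phosphorylates biotin-GST-cJun(1-79), 10 uM ATP; anti-phospho-cJun(Ser73) AlphaScreen read at room temperature, pH 7.6 Tris buffer. Compounds pre-incubated 15 min as titrations.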

[8] = biological target: 3',5'-cyclic-AMP phosphodiesterase 4B (Homo sapiens) (UniProt Q07343); test: qHTS Assay for Inhibitors of PDE-IV (AID 607; active = well fitted activation curve with a large enough effect in the main read-out, with a control signal flat, not every such curve was filed as active; note: % of control where 0% means no effect); details: HEK293 ACTOne CNG channel cells, membrane potential fluorescence; series mostly up to 22.9 µM
3',5'-cyclic-AMP phosphodiesterase 4B (Homo sapiens), sequence (Q07343 whole entry, looked up): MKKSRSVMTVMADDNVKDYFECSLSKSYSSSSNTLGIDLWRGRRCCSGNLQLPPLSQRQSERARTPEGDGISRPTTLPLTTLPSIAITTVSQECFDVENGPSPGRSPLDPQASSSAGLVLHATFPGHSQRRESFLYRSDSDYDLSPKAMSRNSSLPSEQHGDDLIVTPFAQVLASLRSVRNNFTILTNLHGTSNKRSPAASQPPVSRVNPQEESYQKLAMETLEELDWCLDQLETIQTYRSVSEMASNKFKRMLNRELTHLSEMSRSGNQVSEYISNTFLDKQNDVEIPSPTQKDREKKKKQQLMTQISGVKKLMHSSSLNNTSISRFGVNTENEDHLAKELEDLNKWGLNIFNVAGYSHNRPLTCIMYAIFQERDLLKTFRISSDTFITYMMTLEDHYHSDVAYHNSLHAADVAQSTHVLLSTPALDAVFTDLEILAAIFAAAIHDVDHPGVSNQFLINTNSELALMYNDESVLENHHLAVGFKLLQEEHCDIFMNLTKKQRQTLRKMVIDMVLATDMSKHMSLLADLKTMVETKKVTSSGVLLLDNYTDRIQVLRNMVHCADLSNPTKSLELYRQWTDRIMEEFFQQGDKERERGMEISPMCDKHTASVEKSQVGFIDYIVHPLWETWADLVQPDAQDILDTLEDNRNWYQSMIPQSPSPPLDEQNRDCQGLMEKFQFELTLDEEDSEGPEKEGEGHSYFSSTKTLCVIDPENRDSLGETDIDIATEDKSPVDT
Method in brief: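 The readout is membrane depolarisation from a cAMP-sensing CNG channel, detected with a potential dye at ex 535/em 590. Cells were HEK293-derived (endogenous PDE-IV) at 1000 cells/well, titrated up to 22.9 uM final.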

[9] = qHTS Assay for Lipid Storage Modulators (AID 1519; calls by dose curve); details: Drosophila S3 cells, BODIPY lipid droplet/cell ratio, laser cytometry, cells loaded with oleic acid; for activity change, negative = inhibition: at 57.5 µM (top of the series)
Method in brief: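 Cells seeded at 5,000 per well were treated with compounds over a concentration series and loaded with oleic acid (400 uM, as added). Lipid droplet fluorescence (488 nm excitation, 500-530 nm channel) was read by laser-scanning cytometry and normalized to 20 uM Triacsin C.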

[10] = biological target: Dual specificity protein kinase CLK4 (Homo sapiens) (UniProt Q9HAZ1); test: qHTS Assay for Inhibitors of CDC-like Kinase 4 (Kinase-Glo Assay) (AID 1770); details: recombinant Clk4, Kinase-Glo ATP depletion luminescence; series mostly up to 66.7 µM; note: nearly all actives have a fitted effect of over 65% in size; note: potency is the fitted concentration of half-maximal effect
Dual specificity protein kinase CLK4 (Homo sapiens), sequence (Q9HAZ1 whole entry, looked up): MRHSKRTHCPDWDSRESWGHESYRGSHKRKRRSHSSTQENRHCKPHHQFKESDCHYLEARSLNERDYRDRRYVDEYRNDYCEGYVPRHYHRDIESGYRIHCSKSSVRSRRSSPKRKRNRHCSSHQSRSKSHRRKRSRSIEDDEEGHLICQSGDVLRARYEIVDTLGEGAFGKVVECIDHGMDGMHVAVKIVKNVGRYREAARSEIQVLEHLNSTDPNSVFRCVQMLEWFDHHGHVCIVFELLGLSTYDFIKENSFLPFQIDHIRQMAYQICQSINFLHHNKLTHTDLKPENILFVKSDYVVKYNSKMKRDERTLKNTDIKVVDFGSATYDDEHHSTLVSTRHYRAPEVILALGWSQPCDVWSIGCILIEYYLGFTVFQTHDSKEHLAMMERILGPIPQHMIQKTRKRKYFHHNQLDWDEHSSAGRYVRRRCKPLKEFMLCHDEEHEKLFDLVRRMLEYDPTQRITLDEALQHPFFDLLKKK
Method in brief: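 25 nM Clk4 with 100 uM RS repeat peptide and 1 uM ATP (final) in Tris pH7.5, 10 mM MgCl2, 4.5 h at room temperature. Remaining ATP measured by Kinase-Glo luciferase luminescence.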

[11] = biological target: Dual specificity protein kinase CLK4 (Homo sapiens) (UniProt Q9HAZ1); test: qHTS Assay for Inhibitors of CDC-like Kinase 4 (ADP-Glo Assay) (AID 1771); details: recombinant CLK4, ADP-Glo luminescence; series mostly up to 80 µM; note: nearly all actives have a fitted effect of over 70% in size; note: potency is the fitted concentration of half-maximal effect
Method in brief: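 25 nM Clk4 with 100 uM RS repeat peptide and 1 uM ATP (final) in buffer with 2 mM MgCl2, 0.5 mM EGTA, 2.5 mM DTT, 0.01% Triton X-100; 1 h at room temperature; ADP-Glo luminescence for ADP formed.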

[12] = biological target: Dual specificity protein kinase CLK4 (Homo sapiens) (UniProt Q9HAZ1); test: qHTS Assay for Inhibitors of CDC-like Kinase 4 (ADP-FP Assay) (AID 1795); details: Transcreener ADP fluorescence polarization; series mostly up to 50 µM; note: nearly all actives have a fitted effect of over 60% in size; note: potency is the fitted concentration of half-maximal effect
Method in brief: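 Recombinant Clk4 (6.25 nM) phosphorylated 100 uM RS repeat peptide with 1 uM ATP in 25 mM Tris pH 7.5, 10 mM MgCl2, 0.5 mM EGTA, 2.5 mM DTT, 0.01% Triton X-100 for 1 h. ADP was detected by Transcreener ADP2 competitive fluorescence polarization after 30 min at room temperature.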

[13] = biological target: Ubiquitin carboxyl-terminal hydrolase 1 (Homo sapiens) (UniProt O94782); test: Inhibitors of USP1/UAF1: Pilot qHTS (AID 504865); details: purified USP1/UAF1, Ub-rhodamine cleavage fluorescence; series mostly up to 54.9 µM;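 note: rhodamine fluorescence freed from ubiquitin-rhodamine substrate followed over time; top concentration of the series differs between compounds; % is set by controls: 0 for no effect and ±100 for the full control effect; nearly all actives have a fitted effect of over 35% in size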
Ubiquitin carboxyl-terminal hydrolase 1 (Homo sapiens), sequence (O94782 whole entry, looked up): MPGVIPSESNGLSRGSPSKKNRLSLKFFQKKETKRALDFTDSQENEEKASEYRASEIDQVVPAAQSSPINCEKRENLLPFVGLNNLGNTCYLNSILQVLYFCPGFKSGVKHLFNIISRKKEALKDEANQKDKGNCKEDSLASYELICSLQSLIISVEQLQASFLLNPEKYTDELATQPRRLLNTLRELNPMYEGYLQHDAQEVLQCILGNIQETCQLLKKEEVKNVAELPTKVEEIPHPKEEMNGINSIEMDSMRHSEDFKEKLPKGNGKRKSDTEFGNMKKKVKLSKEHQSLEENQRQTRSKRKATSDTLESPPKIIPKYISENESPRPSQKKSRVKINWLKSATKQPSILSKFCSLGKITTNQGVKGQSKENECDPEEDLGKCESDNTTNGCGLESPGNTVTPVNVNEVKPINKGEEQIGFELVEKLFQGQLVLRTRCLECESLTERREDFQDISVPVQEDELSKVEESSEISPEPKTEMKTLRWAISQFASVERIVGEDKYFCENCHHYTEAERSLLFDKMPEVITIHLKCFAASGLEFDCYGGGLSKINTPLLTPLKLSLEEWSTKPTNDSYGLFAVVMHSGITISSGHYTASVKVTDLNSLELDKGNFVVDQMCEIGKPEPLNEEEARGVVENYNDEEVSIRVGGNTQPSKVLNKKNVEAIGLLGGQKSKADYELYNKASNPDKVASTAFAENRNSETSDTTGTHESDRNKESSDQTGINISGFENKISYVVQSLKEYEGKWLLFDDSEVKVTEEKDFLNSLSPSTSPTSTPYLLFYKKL
Method in brief: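 USP1/UAF1 complex at 1 nM preincubated 15 min at room temperature with compound, then Ub-Rho substrate added at 150 nM final. Fluorescence (480/540 nm) read kinetically in 50 mM HEPES pH 7.8, 0.5 mM EDTA, 1 mM TCEP, 0.1 mg/ml BSA, 0.01% Tween-20.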

[14] = Primary qHTS for small molecule stabilizers of the endoplasmic reticulum resident proteome: Secreted ER Calcium Modulated Protein (SERCaMP) assay (AID 1508630); details: SH-SY5Y GLuc-SERCaMP (Gaussia luciferase released on ER calcium loss) secretion, thapsigargin, luminescence; series mostly up to 38.4 µM; note: % is set by controls: 0 for no effect and ±100 for the full control effect
Method in brief: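 GLuc-SERCaMP-expressing SH-SY5Y cells, pretreated 16 h with compound, are challenged with thapsigargin to empty ER calcium stores; after 4 h, coelenterazine is added directly to the medium and luminescence is imaged.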

[15] = biological target: Cytochrome P450 1A2 (Homo sapiens) (UniProt P05177); test: p450-cyp1a2 (AID 410; calls by dose curve; note: potency is the fitted concentration of half-maximal effect); details: recombinant CYP1A2, luciferin-ME demethylation, luminescence; series mostly up to 57 µM
Cytochrome P450 1A2 (Homo sapiens), sequence (P05177 whole entry, looked up): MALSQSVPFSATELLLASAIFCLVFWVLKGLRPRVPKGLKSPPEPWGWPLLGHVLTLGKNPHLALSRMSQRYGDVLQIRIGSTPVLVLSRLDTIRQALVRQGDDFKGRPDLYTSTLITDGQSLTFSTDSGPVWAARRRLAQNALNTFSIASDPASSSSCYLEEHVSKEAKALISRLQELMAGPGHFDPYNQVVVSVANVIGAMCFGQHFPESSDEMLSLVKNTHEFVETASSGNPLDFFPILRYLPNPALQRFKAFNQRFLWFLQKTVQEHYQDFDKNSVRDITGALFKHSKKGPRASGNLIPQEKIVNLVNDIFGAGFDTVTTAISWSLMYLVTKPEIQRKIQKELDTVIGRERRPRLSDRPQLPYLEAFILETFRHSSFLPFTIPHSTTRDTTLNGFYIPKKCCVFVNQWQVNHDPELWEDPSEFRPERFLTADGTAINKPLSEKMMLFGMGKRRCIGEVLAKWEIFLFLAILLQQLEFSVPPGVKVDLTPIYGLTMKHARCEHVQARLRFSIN
Method in brief: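 20nM CYP1A2 with 100uM Luciferin-ME (at Km) in 100mM KPO4; compound preincubated 10 min, NADPH regeneration added, 60 min at room temperature. Luciferin quantified by luminescence after detection reagent; normalized to 57 uM furafylline.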

[16] = biological target: Cytochrome P450 3A4 (Homo sapiens) (UniProt P08684); test: qHTS Assay for Activators of Cytochrome P450 3A4 (AID 885); details: recombinant CYP3A4, Luciferin-PPXE luminescence, 60 min; series mostly up to 57.1 µM; note: nearly all actives have a fitted effect of over 65% in size
Cytochrome P450 3A4 (Homo sapiens), sequence (P08684 whole entry, looked up): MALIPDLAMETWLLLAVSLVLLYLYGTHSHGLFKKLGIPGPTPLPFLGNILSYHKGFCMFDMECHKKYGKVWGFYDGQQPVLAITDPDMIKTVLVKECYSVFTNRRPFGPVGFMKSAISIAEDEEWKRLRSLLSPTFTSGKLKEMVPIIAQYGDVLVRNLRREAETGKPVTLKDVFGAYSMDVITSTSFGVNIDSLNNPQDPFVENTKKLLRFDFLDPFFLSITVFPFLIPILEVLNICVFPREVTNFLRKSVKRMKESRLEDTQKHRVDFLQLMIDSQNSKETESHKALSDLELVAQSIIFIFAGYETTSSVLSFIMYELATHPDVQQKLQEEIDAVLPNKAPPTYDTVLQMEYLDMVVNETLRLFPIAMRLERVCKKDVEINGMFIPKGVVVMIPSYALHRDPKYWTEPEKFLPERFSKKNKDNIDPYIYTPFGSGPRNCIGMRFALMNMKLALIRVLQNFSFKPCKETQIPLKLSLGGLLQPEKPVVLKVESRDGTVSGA
Method in brief: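 Steps: enzyme/substrate mix dispensed; compound added, 10 min RT; NADPH regeneration solution added, 60 min RT; luciferin detection buffer stops reaction; 20 min later luminescence measured.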

[17] = biological target: Cytochrome P450 3A4 (Homo sapiens) (UniProt P08684); test: qHTS Assay for Inhibitors and Substrates of Cytochrome P450 3A4 (AID 884); details: recombinant CYP3A4, Luciferin-PPXE luminescence; series mostly up to 57.1 µM; note: potency is the fitted concentration of half-maximal effect; nearly all actives have a fitted effect of over 50% in size
Method in brief: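 20 nM human CYP3A4 with 25 uM Luciferin-PPXE (at KM) in 200 mM KPO4, preincubated 10 min with compound; NADPH regeneration started a 60 min RT reaction. Luciferin detected by luminescence, normalized to 57 uM ketoconazole as full inhibition.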

[18] = measured here: cell count channel max response
[19] = measured here: lipid channel max response

Compound | Potency [1] | activity change, negative = inhibition [2] | activity change, negative = inhibition [3] | activity, negative = inhibition [4] | Potency [5] | Potency [6] | outcome [7] | Potency [8] | activity change, negative = inhibition [9] | max response [9, 18] [%] | max response [9, 19] [%] | Potency [10] | Potency [11] | Potency [12] | Potency [13] | Potency [14] | Potency [15] | Potency [16] | Potency [17]
COCCn1c(=O)cnc2cnc(OC)nc21 | > 11.4 µM (inactive) | -9.59% (inactive) | 1.87% (inactive) | -10.3% (inactive) | > 9.22 µM (inactive) | > 46 µM (inactive) | inactive | inactive | 6.21% (inactive) | 19.3 | 24.8 | inactive | inactive | inactive | inactive | inactive |  |  | 
Cc1noc(C)c1-c1ccc2ncnc(N(C)C)c2c1 | > 11.4 µM (inactive) | -2.75% (inactive) |  | -14.9% (inactive) | > 46 µM (inactive) | > 46 µM (inactive) | inactive | inactive | 3.59% (inactive) | 19 | 20.5 | 7.08 µM (active) | 4.47 µM (active) | 2 µM (active) | inactive | inactive | 0.631 µM (active) |  | 
COc1ccccc1-c1nccc(NC2CCNCC2)n1 | > 11.4 µM (inactive) | 3.56% (inactive) | 5.88% (inactive) | 27.9% (inactive) | > 46 µM (inactive) | > 46 µM (inactive) | inactive | inactive | 2.87% (inactive) | 7.38 | 8.77 | inactive | inactive | inactive | inactive | inactive |  |  | 
COc1ccc(-n2c(=O)c(-c3cccs3)nc3cnc(N4CCOCC4)nc32)cc1 | > 11.4 µM (inactive) | 0.656% (inactive) |  |  | > 9.22 µM (inactive) | > 46 µM (inactive) | inactive | inactive | 5.16% (inactive) | 28.1 | 27.2 | inactive | inactive | inactive | inactive | inactive | 12.6 µM (active) | inactive | 
COc1ncc2nc(-c3ccc(F)cc3)c(=O)n(C3CC3)c2n1 | > 11.4 µM (inactive) | -9.24% (inactive) | -21.4% (inactive) | -4.24% (inactive) | > 9.22 µM (inactive) | > 46 µM (inactive) | inactive | inactive | 4.43% (inactive) | 16.8 | 19.3 | inactive | inactive | inactive | inactive | inactive |  |  | 
CN1CCN(c2ncc3nc(-c4cc(F)cc(F)c4)c(=O)n(C4CC4)c3n2)CC1 | > 11.4 µM (inactive) | -8.53% (inactive) | -23.1% (inactive) |  | > 9.22 µM (inactive) | > 46 µM (inactive) |  | inactive | 1.65% (inactive) | 12.3 | 12.5 | inactive | inactive | inactive | inactive | inactive | 15.8 µM (active) | inactive | 
Cc1noc(C)c1-c1cc(N2CCNCC2)ncn1 | > 11.4 µM (inactive) | -3.92% (inactive) | 7.79% (inactive) | 5.3% (inactive) | > 46 µM (inactive) | > 46 µM (inactive) | inactive | inactive | 5.16% (inactive) | 1.52 | 8.99 | inactive | inactive | inactive | inactive | inactive |  |  | 
Cn1c(=O)c(-c2cccs2)nc2cnc(OCc3ccccc3)nc21 | > 11.4 µM (inactive) | 16% (inactive) | 22.3% (inactive) |  | > 9.22 µM (inactive) | > 46 µM (inactive) | inactive | inactive | 6.88% (inactive) | 20.6 | 29.6 | inactive | inactive | inactive |  | inactive | 7.94 µM (active) |  | 
Cc1nc2cnc(Nc3ccccc3)nc2n(Cc2ccc(F)cc2)c1=O | > 11.4 µM (inactive) | -12.8% (inactive) | -23.6% (inactive) | 2.69% (inactive) | > 9.22 µM (inactive) | > 46 µM (inactive) | inactive | inactive | 1.06% (inactive) | 7.11 | 6.57 | inactive | inactive | inactive | inactive | inactive |  |  | 
CCNc1ncc2nc(-c3ccc(Cl)cc3)c(=O)n(C[C@H]3CCCO3)c2n1 | > 11.4 µM (inactive) | 25.5% (inactive) | 4.01% (inactive) |  | > 9.22 µM (inactive) | > 46 µM (inactive) | inactive | inactive | -12.7% (inactive) | -16 | -29.6 | inactive | inactive | inactive | inactive | inactive | 0.794 µM (active) |  | 
COCCNc1ncncc1-c1c(C)noc1C | > 11.4 µM (inactive) | 8.31% (inactive) | -1.26% (inactive) | 0.118% (inactive) | > 46 µM (inactive) | > 46 µM (inactive) | inactive | inactive | 3.6% (inactive) | 19.7 | 24.5 | inactive | inactive | inactive | inactive | inactive |  | inactive | 5.01 µM (active)
COc1ncc2nc(-c3ccccc3)c(=O)n(C)c2n1 | > 11.4 µM (inactive) | -19.1% (inactive) |  | -14.9% (inactive) | > 9.22 µM (inactive) | > 46 µM (inactive) | inactive | inactive | 6.24% (inactive) | 20 | 24.3 | inactive | inactive | inactive | inactive | inactive | 1.58 µM (active) |  | 

From PubChem BioAssay (NCATS)
